These results are taken from PubChem BioAssay (NCI).

Some test systems named below: DU-145 prostate; K-562 leukemia; MALME-3M melanoma; MDA-MB-231 breast; RXF 393 renal; SF-268 CNS; SF-295 CNS; SF-539 CNS; UACC-257 melanoma; M14 melanoma; HCT-15 colon; HT29 colon; SNB-75 CNS; SNB-19 CNS; U251 CNS; PC-3 prostate; SK-MEL-5 melanoma; UACC-62 melanoma; LOX IMVI melanoma; SK-MEL-28 melanoma.
Holding throughout (test): NCI-60 one-dose screen, 48 h (100 = growth as untreated, 0 = no growth, -100 = all killed)
Details in all cases: 10 µM unless noted

This is part of a sample that, as a whole, favours compounds with a hit. Of some 83,000 tested, about 20% had one in any assay.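 Plates (96-well) were seeded with cells, treated with compound at one concentration, and incubated for 48 hours before percent growth was determined.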 Unmarked numbers belong to inactive results. Active and inactive are the calls of the source. Rule for the calls: active = growth percent below 10; inactive = the rest.

Consider `COc1cc2c(c(OC)c1OC)C(=O)CC(c1cccc(NC(=O)c3ccc(C#N)cc3)c1)O2` (stereo not given), for which the growth in the assay with DU-145 prostate is 83.6%; with K-562 leukemia, 48.6%; in the assay on MALME-3M melanoma, 83.7%; in the assay on MDA-MB-231 breast it was 79.9%; in the assay on RXF 393 renal, 97.3%; with SF-268 CNS, 86.5%. The growth in the assay on SF-295 CNS is 77.9%; in the assay on SF-539 CNS, 92.7%; with UACC-257 melanoma, 72.3%; in the assay with M14 melanoma, 64.4%; in the assay on HCT-15 colon, 75.7%; in the assay with HT29 colon, 84.9%. The growth in the assay with SNB-75 CNS was 74.9%; in the assay on SNB-19 CNS, 92%; in the assay with U251 CNS, 80.5%; in the assay with PC-3 prostate, 53%; in the assay on SK-MEL-5 melanoma it was 43.2%; in the assay on UACC-62 melanoma it was 33.9%. The growth with LOX IMVI melanoma was 65.7%; in the assay with SK-MEL-28 melanoma, 90.6%.
In the case of `CC/C=C\CCC/C=C1/C(=O)C=C[C@@H]1C/C=C\CCCC(=O)OC`, the growth in the assay with DU-145 prostate was 60.4%; in the assay on K-562 leukemia it was 0.856% (active); in the assay on MALME-3M melanoma, 34.1%; in the assay on MDA-MB-231 breast it was 15.3%; in the assay on RXF 393 renal, 96.4%; in the assay on SF-268 CNS it was 31%. The growth with SF-295 CNS is 74.2%; in the assay with SF-539 CNS it was 95.4%; in the assay on UACC-257 melanoma, 69.7%; in the assay with M14 melanoma, 1.66% (active); in the assay on HCT-15 colon it was 4.07% (active); in the assay with HT29 colon, -1.77% (active). For the same compound, the growth in the assay with SNB-75 CNS is 82.7%; in the assay with SNB-19 CNS, 50.2%; in the assay with U251 CNS, 19.7%; in the assay on PC-3 prostate it was 32.8%; with SK-MEL-5 melanoma, -32% (active); with UACC-62 melanoma it was -14.2% (active). The results for the growth with LOX IMVI melanoma and in the assay on SK-MEL-28 melanoma were -70.8% (active) and 61.3%, respectively.
With `COc1cc(/C=N/Nc2ccc(Br)cc2)cc(OC)c1OC`, the growth was 63.1% in the assay on DU-145 prostate; 9.82% (active) with K-562 leukemia; 55.5% in the assay on MALME-3M melanoma; 47.5% with MDA-MB-231 breast; 102% with RXF 393 renal; 52.5% with SF-268 CNS. Moreover, the growth in the assay with SF-295 CNS is 60.9%; in the assay on SF-539 CNS, 63.5%; in the assay with UACC-257 melanoma, 84.6%; with M14 melanoma it was 18.4%; with HCT-15 colon, 18.9%; in the assay on HT29 colon it was 29.2%. Besides, the growth is 87.5% in the assay with SNB-75 CNS; 91.6% in the assay on SNB-19 CNS; 65.5% with U251 CNS; 60.9% in the assay on PC-3 prostate; 85% in the assay with SK-MEL-5 melanoma; 36.8% in the assay with UACC-62 melanoma. Also, the growth in the assay with LOX IMVI melanoma is 13.5%; in the assay with SK-MEL-28 melanoma it was 82.1%.
Take `CNC1=CC(=O)c2c(C(=O)OC)c(C)[n+]([O-])c(C)c2C1=O`: the growth with DU-145 prostate was 68.7%; in the assay with K-562 leukemia it was 71%; in the assay on MALME-3M melanoma, -46.2% (active); in the assay with MDA-MB-231 breast it was 63.8%; with RXF 393 renal it was 74.4%; in the assay with SF-268 CNS, 89.2%. In addition, the growth in the assay with SF-295 CNS was 86.4%; with SF-539 CNS, 83.8%; in the assay with UACC-257 melanoma, 49.3%; in the assay on M14 melanoma, 24%; in the assay with HCT-15 colon, 49.1%; in the assay on HT29 colon, 16.5%. Moreover, the growth is 147% in the assay on SNB-75 CNS; 81.5% in the assay with SNB-19 CNS; 64% in the assay on U251 CNS; 61.9% in the assay with PC-3 prostate; -47.9% (active) in the assay on SK-MEL-5 melanoma; 27.3% with UACC-62 melanoma. The growth is 34.4% in the assay on LOX IMVI melanoma and 96.3% in the assay on SK-MEL-28 melanoma.
Consider `CC(C)(C)n1cc(-c2ccnc(NCCCNS(=O)(=O)c3cccc4ccccc34)c2)c(-c2cccc(F)c2)n1`, for which the growth is 89.4% in the assay with DU-145 prostate; 30.8% with K-562 leukemia; 113% in the assay with MALME-3M melanoma; 80.6% with MDA-MB-231 breast; 76.8% in the assay with RXF 393 renal; 85.2% with SF-268 CNS. The growth with SF-295 CNS is 63.9%; with SF-539 CNS it was 72.4%; with UACC-257 melanoma it was 94.4%; in the assay on M14 melanoma, 73.3%; in the assay with HCT-15 colon, 44.6%; in the assay with HT29 colon, 27.6%. Besides, the growth in the assay with SNB-75 CNS is 67.2%; with SNB-19 CNS, 86.3%; in the assay with U251 CNS it was 65%; in the assay with PC-3 prostate, 55.8%; with SK-MEL-5 melanoma, 74.5%; in the assay on UACC-62 melanoma, 80.5%. Further, the growth in the assay with LOX IMVI melanoma was 54.7%; in the assay on SK-MEL-28 melanoma, 99.9%.
Take `CCN1C(=O)N(CC)C2C1NN=c1s/c(=C\c3cnc(C)n3C)c(=O)n12` (stereo not given): the growth in the assay with DU-145 prostate is 5.42% (active); with K-562 leukemia, 15.5%; with MALME-3M melanoma it was 29.8%; with MDA-MB-231 breast it was 43.8%; in the assay on RXF 393 renal, -29.3% (active); in the assay on SF-268 CNS, 51.9%. The growth was 9.05% (active) in the assay with SF-295 CNS; -20.2% (active) in the assay on SF-539 CNS; 29.7% in the assay with UACC-257 melanoma; 4.96% (active) in the assay on M14 melanoma; 27.7% in the assay with HCT-15 colon; 0.594% (active) with HT29 colon. Besides, the growth with SNB-75 CNS was -24.7% (active); with SNB-19 CNS it was 25.6%; in the assay with U251 CNS, 7.74% (active); with PC-3 prostate, 17.5%; in the assay with SK-MEL-5 melanoma it was 17.9%; in the assay on UACC-62 melanoma it was 31.2%. Also, the figures for the growth in the assay on LOX IMVI melanoma and with SK-MEL-28 melanoma were 34.5% and 42.7%, respectively.
On to `N#C/C(=C\c1cn(Cc2ccccc2)c2ccccc12)C(=O)Nc1ncc(Cc2ccccc2Cl)s1`, for which the growth with DU-145 prostate was 24.3%; in the assay with K-562 leukemia it was 26.2%; with MALME-3M melanoma it was -7.28% (active); in the assay with MDA-MB-231 breast it was 19.8%; in the assay with RXF 393 renal, 40.8%; in the assay with SF-268 CNS, 64.1%. Besides, the growth is 8.89% (active) with SF-295 CNS; 13.5% with SF-539 CNS; -38.2% (active) in the assay on UACC-257 melanoma; 38.9% in the assay on M14 melanoma; 35.7% in the assay with HCT-15 colon; 28.2% in the assay on HT29 colon. Also, the growth with SNB-75 CNS was -12.7% (active); in the assay with SNB-19 CNS it was 72.4%; in the assay with U251 CNS it was -9.08% (active); in the assay on PC-3 prostate, 40.6%; with SK-MEL-5 melanoma, 57.6%; in the assay on UACC-62 melanoma, -40.4% (active). For the same compound, the growth with LOX IMVI melanoma was 24.7%; in the assay on SK-MEL-28 melanoma, 29.9%.
Consider `O=C(Nc1ccccc1[N+](=O)[O-])c1ccc(Cl)c(Cl)c1`, for which the growth is 102% with DU-145 prostate; 91.9% with K-562 leukemia; 93.5% in the assay with MALME-3M melanoma; 93.2% in the assay on MDA-MB-231 breast; 88.1% in the assay on RXF 393 renal; 89.8% in the assay on SF-268 CNS. Besides, the growth in the assay with SF-295 CNS was 93.3%; in the assay with SF-539 CNS, 89.4%; with UACC-257 melanoma, 90.8%; with M14 melanoma it was 101%; in the assay on HCT-15 colon, 91%; with HT29 colon, 98.7%. Moreover, the growth was 69.6% with SNB-75 CNS; 101% in the assay with SNB-19 CNS; 86.1% in the assay with U251 CNS; 80.3% in the assay on PC-3 prostate; 84.2% in the assay on SK-MEL-5 melanoma; 87.2% with UACC-62 melanoma. The figures for the growth in the assay on LOX IMVI melanoma and in the assay on SK-MEL-28 melanoma were 85.9% and 105%, respectively.
